# From PubChem BioAssay
# IL1B secr inh = blocks inflammasome-driven IL-1 beta release | AID 743279 | actives 4.7% (n = 360,000) | activity change, % at 57.5 µM | THP-1 LPS/ATP IL-1B secretion, AlphaLISA, 16 h; stronger effect = lower value; in the data active = activity change below about -50%; inconclusive = mostly about -30% to -49%
#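 THP-1 cells pretreated 1 hr with compounds (up to 57.5 uM final), then stimulated with LPS (250 ng/mL final) plus ATP (1.25 mM final); secreted IL-1B measured by AlphaLISA after 16 hr, decreased signal indicating inhibition.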
# HT1080 IDH1KD tx = kills HT-1080 cells with IDH1 knockdown. HT-1080 IDH1 knockdown viability, ATP luminescence, 48 h. Potency, µM (titrated, usually from 46.1 µM), for the others: at the highest dose activity, negative = toxicity, usual class: cytotoxic. actives 2% (n = 360,000). AID 686971;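 note: potency is the fitted concentration of half-maximal effect; 0% = DMSO wells and -100% = cell-free medium wells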
#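 Cytotoxicity counter-line: IDH1KD HT-1080, 48 h, CellTiter-Glo. Curves classed by r2, magnitude and activity.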
# HT1080NT lethal = kills 2HG-producing HT-1080-NT fibrosarcoma cells; HT-1080-NT fibrosarcoma viability, CellTiter-Glo ATP luminescence, 48 h; Potency, µM (highest dose often 46.1 µM), for inactives: top-dose activity, negative = less viability, most hits filed as cytotoxic; actives 1.6% (n = 360,000);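 note: NT is the 2HG producing partner of a matched IDH1 knockdown line; potency is the fitted concentration of half-maximal effect; 0% = DMSO-treated cells and -100% = media-only wells without cells; nearly all actives have a fitted effect of over 55% in size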
#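 Luminescent CellTiter-Glo readout after 48 hours of compound exposure at 37 degrees C defined viability of HT-1080-NT cells. Activity was normalized to DMSO wells and cell-free media wells; concentration-response curves were fitted and assigned curve classes.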
# DT40 TDP1 CPT = DT40-hTDP1 cell growth loss with CPT; chicken DT40 Tdp1-/-;hTDP1 cells + 20 nM CPT, ATP luminescence, 48 h; actives 12% (n = 420,000); Potency, µM (highest dose often 46.2 µM), inactives show at the top dose activity change, negative = growth inhibition, actives largely listed as inhibitors; AID 686979; note: potency is the fitted concentration of half-maximal effect; nearly all actives have a fitted effect of over 55% in size
#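 Cell growth measured by CellTiter-Glo luminescence after a minimum 48 h, 37 C compound exposure with 20 nM CPT in Tdp1-knockout DT40 cells stably expressing hTDP1, seeded 400/well; qHTS titration format.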
# TDP1 cell noCPT = qHTS for Inhibitors of human tyrosyl-DNA phosphodiesterase 1 (TDP1): qHTS in cells in absence of CPT; DT40 Tdp1-/- hTDP1 cells, no CPT, ATP luminescence, 48 h; AID 686978, 2013; Potency, µM (doses to about 46.2 µM), for the others: at the top dose activity change, negative = growth inhibition, most hits filed as inhibitors; actives 15% (n = 420,000); note: potency is the fitted concentration of half-maximal effect; nearly all actives have a fitted effect of over 55% in size
#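 Growth kinetics read by CellTiter-Glo luminescence after ≥48 hr at 37 °C. Cells: DT40 Tdp1-/- stably carrying human TDP1, 400 per well, compound exposure in the absence of CPT (DMSO vehicle).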
# An asterisk follows results filed as active; ? = inconclusive; · = not tested or not shown; [ ] = another dose, or the depositor's remark. Most compounds without a hit are left out; they make up all but 19% or so of the library. Unless noted, calls come from the whole dose curve; as a rule, active = well fitted curve in the direction sought with a large enough effect; inconclusive = small, poorly fitted or top-dose-only effect, or another doubt; inactive = no such curve, though single readings can be large; an effect the other way counts as inactive or inconclusive. Unless noted, % is set by controls: 0 for no effect and ±100 for the full control effect.
SMILES,IL1B secr inh,HT1080 IDH1KD tx,HT1080NT lethal,DT40 TDP1 CPT,TDP1 cell noCPT
CCOc1ccc(OCCOCCn2ccnc2)cc1,-3.3,1.5%,-5.2%,-2.8%,-26.2%
Clc1ccc(OCCSc2ncccn2)c(Br)c1,-12.2,2.8%,2.1%,-26.0%,?
Cc1c(Br)c(C(F)(F)F)nn1CC(=O)NCc1ccccc1,-2.9,-2.1%,-13.8%,-1.1%,?
O=C1CCC[C@@H]2[C@@H](Cc3ccccc3)[C@@H](Nc3ccccc3)C[C@@H]3CCN1[C@@H]32,·,·,·,?,11.2µM*
COC(=O)CN(c1ccc(F)cc1)S(=O)(=O)c1ccccc1,15.0,4.1%,7.7%,-5.6%,0.7%
CC1Sc2ccc(S(=O)(=O)CCC(=O)N(C)Cc3ccccc3)cc2NC1=O (centres undefined),28.6,-4.2%,-2.3%,18.4µM*,?
Clc1ccc2[nH]c3c(c2c1)CCc1cn[nH]c1-3,-21.8,?,?,?,18.4µM*
CCC(C)NC(=O)c1ccc2c(c1)N=C(C)c1cc(C)ccc1S2 (centres undefined),·,·,·,3.26µM*,5.17µM*
O=c1cc(O)c2ccc(O)cc2o1,-7.8,-2.6%,-14.7%,?,?
O=C(CC1C(=O)N(c2ccccc2)C(=O)N1CCc1cccs1)Nc1ccc(Cl)cc1 (centres undefined),·,·,·,20.6µM*,?
O=C1c2ccccc2CC[C@H]1CNCCc1ccc(O)cc1,·,·,·,13.3µM*,13.3µM*
Cc1cc(C(=O)OCC(=O)NCc2ccco2)c(C)o1,-9.5,16.1%,14.2%,-8.1%,13.6%
CC1(C)CC(c2nc(-c3ccc([N+](=O)[O-])cc3)cs2)CCO1 (centres undefined),-7.8,-13.4%,-11.8%,?,?
CCC(C)NC(=O)CSc1nc(-c2ccc(F)cc2)cc(C(F)(F)F)n1 (centres undefined),·,·,·,-18.6%,?
Cc1c(C)c2c(c(C)c1O)CCC(C)(CCCC(C)CCCC(C)CCCC(C)C)O2 (centres undefined),·,·,·,-3.1%,-1.5%
COc1ccc(CCNC(=O)CCN2C(=O)c3cccc4cccc(c34)C2=O)cc1OC,-2.1,12.8%,8.4%,?,10.2%
COc1ccc(/C=C/c2ccc3ccccc3n2)c(OC)c1,·,·,·,15.8µM*,11.2µM*
Nc1nccc2c1ncn2C1OC(CO)C(O)C1O (centres undefined),?,-15.6%,-5.5%,7.31µM*,5.8µM*
O=C(CN1C(=O)NC2(CCOc3ccccc32)C1=O)Nc1ccc2c(c1)OCCO2 (centres undefined),-25.6,-7.9%,-9.7%,-20.6%,-15.4%
CC(C)(C)NC(=O)C(=O)NNC(=O)c1cccc([N+](=O)[O-])c1,-5.4,17.7%,5.2%,19.1%,4.6%
Cc1c(-c2ccccc2)nc(-c2ccccc2)[nH]c1=O,0.0,11.5%,10.4%,-12.2%,-15.7%
CCS(=O)(=O)c1ncc(Cl)c(C(=O)N2CCN(c3cccc(Cl)c3)CC2)n1,·,·,·,0.259µM*,0.206µM*
C[C@@H]1O[C@@H](OC[C@H]2O[C@@H](Oc3c(-c4ccc(OCCO)c(OCCO)c4)oc4cc(OCCO)cc(O)c4c3=O)[C@H](O)[C@@H](O)[C@@H]2O)[C@H](O)[C@H](O)[C@H]1O,·,·,·,-24.7%,0.3%
COC1OC2COC(c3ccccc3)OC2C(O)C1NC(=O)c1ccccc1 (centres undefined),7.1,21.6%,20.8%,0.2%,?
O=[N+]([O-])c1ccc(Sc2ccc(Cl)c(Cl)c2)nc1,-58.1*,-4.3%,2.0%,?,-29.4%
CCOC(=O)C[C@H]1c2cc(F)ccc2S(=O)(=O)N1Cc1cc(OC)c(OC)c(OC)c1,·,·,·,10µM*,11.2µM*
CCCCN1CCCc2cc(CN(CCCN3CCOCC3)C(=O)Nc3ccc(OCC)cc3)ccc21,·,·,·,18.4µM*,18.4µM*
Cc1ccc(CNc2nc(CN3CCN(C=O)CC3)nc3ccccc23)o1,·,·,·,-10.1%[9.04 µM],-27.6%
